T cruzi growth-1 – inhibitors of T. cruzi proliferation | T. cruzi beta-gal in NIH3T3, GalScreen luminescence, 90 h | inhibition, % at 8.34 µM | actives 5.9% (n = 77,000) | AID 624255;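 active means mean inhibition above about 93%, with at least 55% of replicates each passing it, limit read from the data, passing the limit was not always enough; inconclusive means only one of those two conditions holds; inactive means neither condition holds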
C diff growth – blocks growth of Clostridium difficile; growth activity, negative = inhibition, % at 16 µg/mL (by protocol); actives 0.25% (n = 86,000); Clostridium difficile clinical isolate growth, OD600, 24 h; active compounds read low; AID 1259249;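 active means mean growth activity at or below -80% and every replicate also at or below -80%; inconclusive means mean at or below -80% but some replicate above -80%; inactive means mean growth activity above -80%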;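 further: 0% = DMSO wells and -100% = levofloxacin 16 µg/mL wells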
Pf Dd2 inh – P. falciparum Dd2 growth inhibition | activity change, % at 10 µM | actives 2.3% (n = 94,000) | AID 1159554 | SYBR Green, 72 h; active compounds read low; in the data active means activity change below about -80%; inconclusive means no clear call, values can overlap the other calls
T cruzi growth-2 – inhibitors of T. cruzi proliferation. shares compounds with T cruzi growth-1. T. cruzi beta-gal in NIH3T3, GalScreen luminescence, 90 h. inhibition, % at 8.35 µM. actives 72% (n = 5,600). AID 651739;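 active means mean replicate inhibition above about 95% and at least 55% of replicates individually reaching it, limit read from the data; inconclusive means only one of the two criteria is met; inactive means neither criterion is met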
T cruzi growth-3 – Trypanosoma cruzi proliferation inhibition; shares compounds with T cruzi growth-1; T. cruzi beta-gal in NIH3T3, GalScreen luminescence, 90 h; inhibition, % at 2.09 µM; actives 21% (n = 5,600);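 active means mean inhibition above about 95%, with at least 55% of replicates also reaching it, limit read from the data; inconclusive means meets just one of the two conditions; inactive means meets neither condition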;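 further: plate controls were neutral control median for no effect and positive control median for full effect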
3T3 cytotox – kills mouse NIH/3T3 fibroblasts. shares compounds with T cruzi growth-1. NIH/3T3 viability, CellTiter-Glo ATP luminescence, 90 h. cytotoxicity (signal decrease), % at 8.35 µM. actives 14% (n = 5,600);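 active means mean signal decrease across replicates above about 35% based on untreated-well scatter, with enough replicates individually passing, limit read from the data; inconclusive means no rule stated though some were filed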;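 further: 0% = median of neutral control wells and 100% = median of positive control wells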
3T3 cytotox 2 – kills mouse NIH/3T3 fibroblasts | shares compounds with T cruzi growth-1 | actives 56% (n = 5,600) | AID 651744 | NIH/3T3 viability, CellTiter-Glo ATP luminescence, 90 h | inhibition, % at 24.9 µM;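 active means mean loss of cell viability signal at or above a set limit, and enough replicates individually reaching it; inconclusive means meets only the mean limit or only the replicate share; inactive means meets neither condition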;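 further: 0% = median of neutral control wells and 100% = median of positive control wells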
* = called active by the depositor; ? = inconclusive; · = not tested or not shown; ! = not active in a repeat. An excerpt weighted towards active compounds, which were near 6.7% of everything screened.

SMILES	T cruzi growth-1	C diff growth	Pf Dd2 inh	T cruzi growth-2	T cruzi growth-3	3T3 cytotox	3T3 cytotox 2
C[C@@H]1CCCCO[C@H](CN(C)C(=O)Nc2ccc3c(c2)OCO3)[C@H](C)CN([C@H](C)CO)C(=O)c2cc(NC(=O)Nc3ccccc3)ccc2O1	107.9*	13.0	-46.8	110.5*	14.9	-29.4	-23.2
C[C@@H]1CCCCO[C@H](CN(C)C(=O)C2CCCCC2)[C@@H](C)CN([C@@H](C)CO)C(=O)c2cc(NC(=O)Nc3cccc4ccccc34)ccc2O1	?	-2.5	-92.1*	102.5*	102.0*	-18.9	-2.6
Cc1ccc(S(=O)(=O)N(C)C[C@H]2Oc3cc(C#CC4CCCC4)ccc3S(=O)(=O)N([C@H](C)CO)C[C@H]2C)cc1	125.8*	12.6	-48.4	97.3*!	116.6*	20.8	37.9*!
CC(=O)N(C)C[C@H]1Oc2ncc(C#Cc3ccc(F)cc3)cc2C(=O)N([C@@H](C)CO)C[C@H]1C	·	2.1	-3.7	·	·	·	·
COCC(=O)Nc1ccc2c(c1)C(=O)N(C)[C@@H]1CC[C@H](CC(=O)Nc3ccccc3)O[C@H]1CO2	-4.8	0.1	-16.6	·	·	·	·
CO[C@@H]1CN(C)C(=O)c2ccc(NC(C)=O)cc2OC[C@@H](C)N(C(=O)c2ccccn2)C[C@H]1C	2.7	·	21.2	·	·	·	·
N#C[C@@H]1[C@@H](c2ccc(C#CC3CC3)cc2)[C@H](CO)N1C(=O)c1cccc(F)c1	97.4*	9.3	-55.3	105.2*	110.0*	20.4	12.3
N#C[C@@H]1[C@H](c2ccc(C#Cc3cccc(F)c3)cc2)[C@@H](CO)N1C(=O)C1CC1	?	-5.2	-44.7	100.8*	94.8	3.2	71.3*
O=C(C[C@H]1CC[C@@H]2[C@H](COC[C@@H](O)CN2CCC(F)(F)F)O1)N1CCC(Cc2ccccc2)CC1	?	-7.9	-1.5	37.0	-23.5	-13.4	2.4
C[C@@H]1CCCCO[C@H](CN(C)S(=O)(=O)c2ccccc2)[C@H](C)CN([C@@H](C)CO)C(=O)c2cc(NC(=O)c3ccccc3)ccc2O1	34.2	·	-55.8	·	·	·	·
COc1cccc(S(=O)(=O)Nc2ccc3c(c2)OC[C@H](C)N(Cc2ccccc2F)C[C@@H](C)[C@H](OC)CN(C)C3=O)c1	22.6	·	-5.5	·	·	·	·
O=C(NCC[C@H]1CC[C@H](NC(=O)C2CCOCC2)[C@@H](CO)O1)Nc1ccc(Cl)cc1	-46.9	-0.3	11.7	·	·	·	·
Cc1ccccc1-c1ccc([C@@H]2[C@@H](CO)N3CCCCN(C(=O)Nc4ccccc4)C[C@@H]23)cc1	70.8	47.1	-63.0	·	·	·	·
CO[C@@H]1CN(C)C(=O)c2ccc(NC(=O)Cc3ccccc3)cc2OC[C@@H](C)N(CC2CC2)C[C@@H]1C	-5.2	·	-22.8	·	·	·	·
C[C@H]1CN([C@@H](C)CO)C(=O)c2cc(NC(=O)Cc3cn(C)c4ccccc34)ccc2O[C@@H]1CN(C)Cc1ccncc1	?	-4.2	-15.4	33.5	-25.2	6.1	29.8*
CO[C@H]1CN(C)C(=O)c2ccc(NC(=O)C3CC3)cc2OC[C@H](C)N(CC2CC2)C[C@@H]1C	·	·	68.0	·	·	·	·
C[C@@H]1CN([C@@H](C)CO)C(=O)c2cc(NC(=O)Nc3ccc4c(c3)OCO4)ccc2O[C@@H](C)CCCCO[C@H]1CN(C)Cc1ccc(C(F)(F)F)cc1	81.3	·	-75.6	·	·	·	·
O=C(C[C@@H]1CC[C@H]2[C@@H](COC[C@@H](O)CN2Cc2ccncc2)O1)NCc1ccccc1Cl	·	-0.4	27.3	·	·	·	·
O=C(c1ccc2c(c1)OCO2)N1CCCCN2[C@H](CO)[C@H](c3ccc(-c4ccccc4)cc3)[C@H]2C1	60.9	-2.1	-5.4	·	·	·	·
C[C@@H]1CCCCO[C@@H](CN(C)C(=O)Nc2cccc3ccccc23)[C@H](C)CN([C@@H](C)CO)C(=O)c2cc(NC(=O)Nc3cccc4ccccc34)ccc2O1	·	6.2	-12.5	·	·	·	·
O=C(C[C@@H]1C=C[C@@H](NC(=O)C2CCOCC2)[C@@H](CO)O1)NCc1ccccc1Cl	·	-1.6	48.0	·	·	·	·
COCC(=O)N1C[C@@H]2[C@H](c3ccccc31)[C@H](CO)N2C(=O)C1CCCC1	-2.2	-4.8	-1.4	·	·	·	·
Cc1ccc(-c2ccc3c(c2)O[C@@H](CN(C)Cc2ccccc2)[C@@H](C)CN([C@H](C)CO)S3(=O)=O)cc1	114.5*	-1.2	-44.0	83.9	102.7*	4.1	102.8*
CNC[C@H]1Oc2cc(C#Cc3ccccc3OC)ccc2S(=O)(=O)N([C@@H](C)CO)C[C@@H]1C	102.6*	2.9	·	106.2*	67.6	?	104.4*
C[C@@H]1CN([C@@H](C)CO)C(=O)c2cc(-c3ccncc3)cnc2O[C@H]1CN(C)C(=O)NC1CCCC1	·	0.9	12.0	·	·	·	·
SMILES	T cruzi growth-1	C diff growth	Pf Dd2 inh	T cruzi growth-2	T cruzi growth-3	3T3 cytotox	3T3 cytotox 2
Cc1ccc(S(=O)(=O)Nc2ccc3c(c2)C(=O)N([C@@H](C)CO)C[C@H](C)[C@@H](CN(C)S(=O)(=O)c2ccc(C)cc2)OCCCC[C@@H](C)O3)cc1	101.9*	·	-43.6	105.3*	73.0	7.1	5.2
C[C@@H]1CN([C@H](C)CO)C(=O)Cc2cc(NC(=O)Cn3cnnn3)ccc2O[C@H]1CN(C)S(=O)(=O)c1ccc(F)cc1	-1.7	-0.3	38.3	·	·	·	·
C[C@H](CO)N1C[C@H](C)[C@H](CN(C)Cc2cccnc2)Oc2cc(C3=CCCCC3)ccc2S1(=O)=O	·	6.6	-32.7	·	·	·	·
CCN1[C@@H]2c3ccc(C4=CCCCC4)c(=O)n3C[C@H]1[C@H](CO)[C@H]2C(=O)N1CCc2ccccc2C1	62.8	-0.4	-10.2	·	·	·	·
CCN1[C@H](C(=O)Nc2nccs2)[C@@H](CO)[C@@H]2Cn3c(ccc(/C=C/c4ccccc4)c3=O)[C@@H]21	·	10.7	-27.1	·	·	·	·
O=C(Nc1ccccc1)N1CCCCN2[C@@H](CO)[C@@H](c3ccc(-c4ccncc4)cc3)[C@@H]2C1	?	0.1	25.6	91.4	68.9	8.6	18.6
C[C@@H]1CN([C@H](C)CO)S(=O)(=O)c2ccc(-c3ccccc3F)cc2O[C@@H]1CN(C)C	48.6	-0.8	-1.0	·	·	·	·
CNC[C@H]1Oc2cc(C#Cc3ccccc3)ccc2S(=O)(=O)N([C@H](C)CO)C[C@@H]1C	·	25.6	-53.7	·	·	·	·
C[C@H]1CN([C@@H](C)CO)S(=O)(=O)c2ccc(/C=C/c3ccccc3)cc2O[C@H]1CN(C)C(=O)c1ccc2c(c1)OCO2	?	11.4	-71.7	103.0*	92.6	32.7	?
C[C@H](CO)N1C[C@H](C)[C@@H](CN(C)C(=O)C2CC2)Oc2cc(C#CCN(C)C)ccc2S1(=O)=O	100.0*	-3.0	12.0	107.3*	92.1	14.0	15.0
COc1cccc(S(=O)(=O)N(C)C[C@@H]2Oc3ncc(C#Cc4ccc(C(F)(F)F)cc4)cc3C(=O)N([C@H](C)CO)C[C@@H]2C)c1	103.4*	0.7	-79.9	96.1*	113.1*	31.8	30.7*
CNC[C@H]1Oc2ncc(C#CC3(O)CCCC3)cc2C(=O)N([C@H](C)CO)C[C@H]1C	·	-2.6	-14.3	·	·	·	·
